Inconclusive results are not listed. A call without a number means that no potency is given here. Activity calls are given as the source filed them. The call rests on the fitted dose curve; in most records, active means well fitted cell-killing curve with a large enough effect; inconclusive means small, poorly fitted or top-dose-only effect; inactive means no such curve, though single readings can be large or run the other way.

This is an account of results in PubChem BioAssay (NCATS).
Potency means the concentration at half of the fitted maximal effect.

The nature of the test: qHTS of pediatric cancer cell lines to identify multiple opportunities for drug repurposing: Primary screen for SK-N-MC cells (AID 1347093). The following applies: SK-N-MC viability, CellTiter-Glo luminescence, 48 h; series mostly up to 46 µM. From the text: Drug repurposing or repositioning has been offered as a strategy for drug development in oncology programs. This approach has special potential for childhood cancers and other rare or orphan diseases, where the expected return on new drug development has been a disincentive to pharmaceuticals.
In this project we exploit the poly-pharmacology of drugs to discover new indications via phenotypic screening of a panel of 19 well-characterized cell lines derived from solid tumors seen in children and adolescents. The goal is to identify approved drugs with previously unrecognized anticancer properties that has the potential to reveal new mechanisms and biological processes involved in carcinogenesis or drug resistance. We employed a titration-based paradigm (quantitative high-throughput screening or qHTS), where all compounds were tested at multiple concentrations for their effect on cell viability. Concentration-response curves (CRCs) were derived directly from the primary screen, and both potency and efficacy values were used to identify compounds with robust bioactivity profiles. We screened the NIH Chemical Genomics Center (NCGC) Pharmaceutical Collection (NPC) and Mechanism Interrogation Plate (MIPE) small molecule collections of approved and investigational compounds against these cell lines; and measured metabolically active cells after 48 hours of compound treatment as a proxy for cell viability.
Assay Submitter: Nathalia J. Martinez, National Center for Advancing Translational Sciences, National Institutes of Health, Rockville, MD, USA; email: natalia.martinez@nih.gov
[1] Shen, M et al. Quantitative high-throughput phenotypic screening of pediatric cancer cell lines identifies multiple opportunities for drug repurposing. Oncotarget 2017 Dec 19;9(4):4758-4772. PMID 29435139.
The cells were obtained from University of North Carolina (UNC), Pediatric Preclinical Testing Program (PPT), and Coriell Institute (CI).
qHTS cell viability assay:
Cells were assayed in growth media at a density of 500-1,000 cells/well. Five microliters of cells were dispensed into 1,536-well, white, solid-bottom, TC-treated plates (Greiner Bio One) using a multidrop dispenser and incubated at 37 degrees C, 5% CO2, under a humidified atmosphere for 5 hours. Twenty-three nanoliters of compounds and controls (neutral control DMSO or positive control bortezomib at final concentration of 2.3 µM) were subsequently transferred by Kalypsys pintool. For primary screens, the MIPE collection was tested at 11-point dilutions (final concentrations range from 0.78 nM to 46 µM) and the NPC collection at 8-point dilutions (final concentrations range from 0.59nM to 46 µM). Compounds tested in follow-up screens were assayed at 11-point dilutions. Cells were incubated for 48 hours, followed by addition of 3 uL of CellTiter-Glo (Promega). After a 15 min incubation at room temperature, samples were analyzed for luminescence intensity using a ViewLux High-throughput CCD imager equipped with clear filters.
(In general: qHTS replaces the single test concentration by a dilution series.)
With `Cc1ncc([N+](=O)[O-])n1CC(O)CCl` (stereo not given), the Potency result was “inactive”.

As for `CCCc1c(OCCCCc2nn[nH]n2)ccc(C(C)=O)c1O`, the Potency entry is “inactive”.

Take `C/C(=C(\CCOP(=O)(O)O)SC(=O)c1ccccc1)N(C=O)Cc1cnc(C)nc1N`: the activity change, negative = cytotoxic is -16.7% [at 4.84 µM] (inactive).

In the case of `Cc1cc(CC(=O)O)n(C)c1C(=O)c1ccc(Cl)cc1`, the Potency entry is “inactive”.

On to `C[C@]12CC[C@@H]3c4ccc(O)cc4CC[C@H]3[C@@H]1CCC2=O`, for which the Potency result is “inactive”.

As for `O=C(Oc1ccccc1C(=O)O)c1ccccc1O`, the Potency result was “inactive”.

`CC(C)(C(=O)O)c1ccc(C(O)CCCN2CCC(C(O)(c3ccccc3)c3ccccc3)CC2)cc1` (stereo not given): the Potency result is “inactive”.

On to `CC[C@@]1(c2ccccc2)NC(=O)N(C)C1=O`, for which the Potency entry was “inactive”.

In the case of `O=C(O)[C@H](O)c1ccccc1`, the Potency entry was “inactive”.

In the case of `NC1CCN(c2cccc(Cl)n2)CC1`, the Potency result was “inactive”.

As to `CCOC(=O)[C@H](CCc1ccccc1)N[C@@H](C)C(=O)N1C(=O)N(C)C[C@H]1C(=O)O`, the Potency entry is “inactive”.

For `CCCCC(CC)COC(=O)c1ccccc1O` (stereo not given), the Potency entry was “inactive”.

On to `CCCCN(CCCC)CCCOC(=O)c1ccc(N)cc1`, for which the Potency entry is “inactive”.

Turning to `C[C@@H]1C[C@H]2[C@@H]3C[C@H](F)C4=CC(=O)C=C[C@]4(C)[C@@]3(F)[C@@H](O)C[C@]2(C)[C@@]1(O)C(=O)CO`, the Potency entry is “inactive”.

As for `CC1=C(CC(=O)O)c2cc(F)ccc2/C1=C\c1ccc(S(C)=O)cc1` (stereo not given), the Potency result was “inactive”.

On to `CC(CN1c2ccccc2Sc2ccccc21)N(C)C` (stereo not given), for which the Potency result is “inactive”.

`Nc1ccc(S(=O)(=O)NC(=O)c2ccccc2)cc1`: the Potency entry was “inactive”.

Regarding `CCOc1ccc2ccccc2c1C(=O)N[C@@H]1C(=O)N2[C@@H]1SC(C)(C)[C@@H]2C(=O)O`, the Potency result is “inactive”.

With `Cn1c(=O)c2c(ncn2CC2OCCO2)n(C)c1=O`, the Potency entry is “inactive”.

Take `CN1CCN(C2Cc3ccccc3Sc3ccc(Cl)cc32)CC1` (stereo not given): the Potency was 21.1 µM (active).

With `C[C@H](NC(CCc1ccccc1)C(=O)O)C(=O)N1CCC[C@H]1C(=O)O` (stereo not given in full), the Potency result was “inactive”.

For the molecule `CCOC(=O)c1ccc(O)cc1`, the Potency entry was “inactive”.

Regarding `CCOC(CN1CCN(CC(C)C(=O)c2ccccc2)CC1)c1ccccc1` (stereo not given), the Potency result is “inactive”.

Consider `O=C1N=C(O)CN1/N=C/c1ccc(-c2ccc([N+](=O)[O-])cc2)o1`, for which the Potency is 5.31 µM (active).

Take `Nc1ccc(S(=O)(=O)Nc2ccc(Cl)nn2)cc1`: the Potency result was “inactive”.

For `Cc1cc(O)cc2c1O[C@](C)(CCC[C@H](C)CCC[C@H](C)CCCC(C)C)CC2`, the Potency result was “inactive”.

In the case of `CCCCc1ncc(/C=C(\Cc2cccs2)C(=O)O)n1Cc1ccc(C(=O)O)cc1`, the Potency result was “inactive”.

With `CCN(CC)C(C)CN1c2ccccc2Sc2ccccc21` (stereo not given), the Potency result was “inactive”.

As to `OC[C@H]1O[C@@H](O[C@@H]2[C@@H](CO)O[C@](O)(CO)[C@H]2O)[C@H](O)[C@@H](O)[C@H]1O`, the Potency entry was “inactive”.

Consider `CC(O)CN(CCN(CC(C)O)CC(C)O)CC(C)O` (stereo not given), for which the Potency entry is “inactive”.

As for `O=S(=O)(O)c1cc(I)c(O)c2ncccc12`, the Potency result was “inactive”.

On to `NS(=O)(=O)c1cc2c(cc1C(F)(F)F)NC(Cc1ccccc1)NS2(=O)=O` (stereo not given), for which the Potency entry was “inactive”.

Regarding `CC(COc1ccccc1)NC(C)C(O)c1ccc(O)cc1` (stereo not given), the Potency result is “inactive”.

Take `CCCCOC(=O)c1ccc(O)cc1`: the Potency entry was “inactive”.

As for `O=c1[nH]cnc2c1ncn2[C@@H]1O[C@H](CO)[C@@H](O)[C@H]1O`, the Potency result was “inactive”.

As for `CN(C)CCOC(C)(c1ccccc1)c1ccccn1` (stereo not given), the Potency result is “inactive”.

In the case of `Oc1cn2c(n1)Nc1ccc(Cl)c(Cl)c1C2`, the Potency entry was “inactive”.

For `O=S(=O)(O)NC1CCCCC1`, the Potency result was “inactive”.

As to `Cc1cc2nc3c(=O)[nH]c(=O)nc-3n(C[C@H](O)[C@H](O)[C@H](O)CO)c2cc1C`, the Potency result was “inactive”.

For the molecule `Cn1cc[nH]c1=S`, the Potency entry is “inactive”.
